The test system of this test is Lefty1. As to the kind of experiment: Lefty1 binders on small-molecule microarrays, primary screen, biochemical, small-molecule microarray, 635/667 nm fluorescence (AID 1139). The following applies: small-molecule microarray binding, fluorescence 635/667; higher = more signal.
In the case of `CN1C(=O)C2C=CC(C(O)C#Cc3ccccc3)N(Nc3ccccc3)C2C1=O` (stereo not given), the composite z-score turned out to be 0.473.
The value for `CN(C)c1ccc(C(O)C2C=CC3C(=O)N(c4ccccc4)C(=O)C3N2Nc2ccc([N+](=O)[O-])cc2)cc1` (stereo not given) was 0.149.
The value for `CN(C)C(=O)[C@@]1(Cc2ccccc2CN=[N+]=[N-])N=C(c2ccc(OCCCO)cc2)O[C@H]1c1ccccc1CN=[N+]=[N-]` was -0.483; that for `O=C1OCC=C[C@H]2OC34C=CCN(Cn5nnc6ccccc65)C(=O)[C@H]3N(CCCO)C(=O)[C@@H]4[C@@H]12` (stereo not given in full) was -0.618.
The figure for `C[N+](C)(C)CCCCCCNC(=O)[C@H]1C[C@H]2C(=O)N[C@@H](Cc3ccccc3)C(=O)N2[C@H]1c1ccc(O)cc1` is 1.34.
With `COCCOC(=O)N1C(=O)[C@@]2(c3cc(C#CCCO)ccc31)[C@H](C(=O)Nc1nc3ccccc3s1)[C@H]1C(=O)O[C@H](c3ccccc3)[C@H](c3ccccc3)N1[C@@H]2c1ccccc1OCCO`, the composite z-score stood at 0.573.
Turning to `COc1cc2c(cc1OC)CN(C(=O)[C@@H]1[C@H]3C(=O)O[C@H](c4ccccc4)[C@H](c4ccccc4)N3[C@H](c3ccc(OCCO)cc3)[C@@]13C(=O)Nc1ccc(C#CC4(O)CCCCCC4)cc13)CC2`, the composite z-score was 1.38.
The value for `COc1cc(CO)cc(I)c1O[C@H]1C=C(C(=O)NCCO)C[C@@H](NCc2ccc(F)cc2)[C@@H]1O` was 1.01.
The value for `[N-]=[N+]=NCc1ccccc1C[C@@]1(C(=O)NCc2ccccc2)N=C(c2ccc(OCCCO)cc2)O[C@@H]1c1ccccc1N=[N+]=[N-]` was -0.324; that for `O=C(CS)NCCCCCNC(=O)[C@@H]1C[C@@H]2C(=O)N3CCC[C@H]3C(=O)N2[C@@H]1c1cccc(OCCO)c1` was -0.283.
